Measured values taken from PubChem BioAssay (Tox21).
Values joined by “and” are separate entries in the source; they are usually repeats but may differ in a detail not shown here. Equal entries are not always repeated. Records with an inconclusive call do not appear. Active and inactive are the calls of the source. Unless noted, calls come from the whole dose curve.

Tests used:
[1] = Nuclear factor erythroid 2-related factor 2/antioxidant responsive element (Nrf2/ARE) small molecule agonists: qHTS cell viability counter screen in human keratinocytes (AID 1919968; active = well fitted curve in the direction sought with a large enough effect in the repeat runs; an effect the other way counts as inactive or inconclusive; note: nearly all actives have a fitted effect of over 55% in size; note: potency is the fitted concentration of half-maximal effect)
How it was run: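 In human HaCaT keratinocytes stably expressing an ARE-driven luciferase, compound exposure lasted 23 h at 37 C under 5% CO2. Viable cells are quantified with a protease-based fluorogenic reagent (CellTiter-Fluor) read 1 h after addition.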

[2] = Nuclear factor erythroid 2-related factor 2/antioxidant responsive element (Nrf2/ARE) small molecule agonists: luciferase reporter gene qHTS assay in human keratinocytes (AID 1919969); note: nearly all actives have a fitted effect of over 35% in size; note: potency is the fitted concentration of half-maximal effect
[3] = target: Gonadotropin-releasing hormone receptor (Homo sapiens) (UniProt P30968); assay: Human gonadotropin-releasing hormone receptor (GnRHR) small molecule agonists, calcium flux assay in GnRHR-HEK293 cells (AID 1920063); note: nearly all actives have a fitted effect of over 35% in size
Sequence of Gonadotropin-releasing hormone receptor (Homo sapiens) (P30968 whole entry, looked up): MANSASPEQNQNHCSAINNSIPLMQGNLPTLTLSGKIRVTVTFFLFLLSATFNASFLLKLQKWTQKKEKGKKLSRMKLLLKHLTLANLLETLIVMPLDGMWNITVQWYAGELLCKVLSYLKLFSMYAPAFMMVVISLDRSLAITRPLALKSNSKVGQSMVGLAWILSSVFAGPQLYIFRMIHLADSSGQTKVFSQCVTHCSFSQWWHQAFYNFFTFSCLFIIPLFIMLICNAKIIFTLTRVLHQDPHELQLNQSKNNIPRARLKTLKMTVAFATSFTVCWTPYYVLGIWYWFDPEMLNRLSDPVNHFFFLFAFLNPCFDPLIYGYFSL
How it was run: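 Intracellular calcium rise is the read-out: engineered human GnRHR HEK293 cells, dye-loaded, are exposed to DMSO-dissolved compounds and fluorescence at Ex/Em 480/540 is tracked for 3 min.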

[4] = target: KiSS-1 receptor (Homo sapiens) (UniProt Q969F8); assay: Human kisspeptin (KISS1R) small molecule agonists, calcium flux assay in KISS1R-HEK293 cells (AID 1920064; active = well fitted curve in the direction sought with a large enough effect in the repeat runs; an effect the other way counts as inactive or inconclusive)
Sequence of KiSS-1 receptor (Homo sapiens) (Q969F8 whole entry, looked up): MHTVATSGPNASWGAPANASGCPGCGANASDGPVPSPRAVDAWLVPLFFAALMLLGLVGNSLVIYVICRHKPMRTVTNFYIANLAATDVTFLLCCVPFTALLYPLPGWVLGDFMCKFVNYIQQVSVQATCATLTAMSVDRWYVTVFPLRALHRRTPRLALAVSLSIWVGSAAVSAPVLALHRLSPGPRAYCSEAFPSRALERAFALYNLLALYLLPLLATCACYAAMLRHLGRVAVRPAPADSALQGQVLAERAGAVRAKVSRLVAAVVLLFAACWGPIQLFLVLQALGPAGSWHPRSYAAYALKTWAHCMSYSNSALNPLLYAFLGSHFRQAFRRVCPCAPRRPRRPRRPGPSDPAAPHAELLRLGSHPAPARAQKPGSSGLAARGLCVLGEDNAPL
How it was run: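 Concentration-response testing used 15 concentrations in triplicate on human KISS1R-expressing HEK293 cells. Calcium-dependent fluorescence (Ex/Em 480/540) was followed kinetically for 3 min after compound transfer.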

[5] = G protein-coupled receptor (GPCR) small molecule agonists, calcium flux assay: HEK293 wild type cell line counter screen (AID 1920065)
How it was run: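 Fluorescence intensity signals activation. After overnight (18 h) culture and a 1 h calcium dye load at 37 C, compounds are added by pin tool and the plate read at 480/540 nm for 3 min in 1 s steps.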

[6] = p53 small molecule agonists, cell-based qHTS assay with human liver microsomes (AID 1963577);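 note: p53 response element beta-lactamase reporter cells with liver microsomes plus NADPH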
How it was run: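 HLM-supplemented p53RE-bla reporter assay: 16 h compound exposure at 37 C, microsomes and NADPH each 0.5 mg/mL final, read by fluorescence intensity.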

[7] = p53 small molecule agonists, cell-based qHTS assay with rat liver microsomes (AID 1963578)
How it was run: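 Quantitative HTS of the Tox21 10K library: p53RE-bla cells, rat liver microsomes plus NADPH at 0.5 mg/mL final each, 16 h at 37 C, beta-lactamase fluorescence detection.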

[8] = p53 small molecule agonists, cell-based qHTS assay with human liver microsomes: qHTS cell viability counter screen (AID 1963579); note: nearly all actives have a fitted effect of over 45% in size
How it was run: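 Viability of p53RE-bla cells is measured as CellTiter-Glo luminescence following a 16 h, 37 C incubation with compound, liver microsomes from human donors and NADPH.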

[9] = p53 small molecule agonists, cell-based qHTS assay (AID 1963582; active = well fitted activation curve with a large enough effect in the signal ratio in the repeat runs, not every such curve was filed as active; the % refers to the signal ratio)
How it was run: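 After plating, p53RE-bla cells sat 5 h in the incubator; compounds or DMSO vehicle were pinned in; a 16 h incubation at 37 C followed; FRET substrate was added and, 2 h later at RT, fluorescence was measured.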

[10] = target: 5-hydroxytryptamine receptor 2A (Homo sapiens) (UniProt P28223); assay: 5-hydroxytryptamine receptor 2A (HTR2A) small molecule agonists, cell-based qHTS assay (AID 1963587); note: nearly all actives have a fitted effect of over 30% in size
Sequence of 5-hydroxytryptamine receptor 2A (Homo sapiens) (P28223 whole entry, looked up): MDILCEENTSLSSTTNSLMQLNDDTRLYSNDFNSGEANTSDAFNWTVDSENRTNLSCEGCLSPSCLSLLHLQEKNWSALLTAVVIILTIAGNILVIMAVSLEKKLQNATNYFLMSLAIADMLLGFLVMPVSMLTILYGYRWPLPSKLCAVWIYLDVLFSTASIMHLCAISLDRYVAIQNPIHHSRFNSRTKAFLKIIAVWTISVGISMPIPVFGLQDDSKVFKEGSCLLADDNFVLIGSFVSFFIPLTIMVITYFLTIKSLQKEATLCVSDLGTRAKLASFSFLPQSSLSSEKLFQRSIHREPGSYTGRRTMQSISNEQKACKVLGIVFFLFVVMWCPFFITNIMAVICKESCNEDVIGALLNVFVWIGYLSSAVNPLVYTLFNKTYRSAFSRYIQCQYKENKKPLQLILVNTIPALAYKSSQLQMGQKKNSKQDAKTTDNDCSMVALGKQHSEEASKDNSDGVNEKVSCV
How it was run: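 HTR2A-CHO cells, plated 18 h at 37 C/5% CO2, dye-loaded 1 h at 37 C; compounds in DMSO added by pin tool (agonist mode). Intracellular calcium flux read as kinetic fluorescence on FDSS over 2 min at 1 s intervals.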

[11] = target: Muscarinic acetylcholine receptor M1 (Homo sapiens) (UniProt P11229); assay: Cholinergic receptor muscarinic 1 (CHRM1) small molecule antagonists, cell-based qHTS assay (AID 1963588); note: nearly all actives have a fitted effect of over 40% in size
Sequence of Muscarinic acetylcholine receptor M1 (Homo sapiens) (P11229 whole entry, looked up): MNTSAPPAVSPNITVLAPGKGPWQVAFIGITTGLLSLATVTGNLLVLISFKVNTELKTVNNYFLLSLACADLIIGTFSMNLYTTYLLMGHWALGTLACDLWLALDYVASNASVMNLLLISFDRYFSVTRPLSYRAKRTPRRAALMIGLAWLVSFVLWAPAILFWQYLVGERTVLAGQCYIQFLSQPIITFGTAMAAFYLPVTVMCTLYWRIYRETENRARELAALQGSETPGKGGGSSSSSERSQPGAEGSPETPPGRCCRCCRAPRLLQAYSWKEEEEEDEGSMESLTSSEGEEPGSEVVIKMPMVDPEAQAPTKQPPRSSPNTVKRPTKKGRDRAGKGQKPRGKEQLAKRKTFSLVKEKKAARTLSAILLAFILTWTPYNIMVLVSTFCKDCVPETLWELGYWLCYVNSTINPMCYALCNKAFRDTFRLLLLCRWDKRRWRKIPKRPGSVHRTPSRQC
How it was run: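 Compounds were tested at 15 concentrations in three independent runs. Dye-loaded CHRM1-CHO cells were exposed 5 min at room temperature before stimulation by acetylcholine added at 50nM. Intracellular calcium was read kinetically on FDSS for 3 min.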

[12] = target: Muscarinic acetylcholine receptor M1 (Homo sapiens) (UniProt P11229); assay: Cholinergic receptor muscarinic 1 (CHRM1) small molecule agonists, cell-based qHTS assay (AID 1963589); note: nearly all actives have a fitted effect of over 35% in size
How it was run: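 Fluorescent calcium dye reports M1 activation in stably transfected CHO cells. Compounds, 15 concentrations, added after 1 h dye loading at 37 C; kinetic reading at 1 sec intervals.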

[13] = cAMP Responsive Elements (CRE) small molecule antagonists, cell-based qHTS assay (AID 1963591; active = well fitted inhibition curve with a large enough effect in the signal ratio in the repeat runs, not every such curve was filed as active; the % refers to the signal ratio)
How it was run: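 Stimulation used NKH477 at a final 0.25 uM for 3 h in compound-treated CRE-bla HEK293T cells, seeded 18 h beforehand. Reporter activity was measured with LiveBLAzer B/G FRET substrate after 2 h at room temperature.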

[14] = target: Beta-2 adrenergic receptor (Homo sapiens) (UniProt P07550); assay: Adrenergic beta2 receptor (ADRB2) small molecule antagonists, cell-based qHTS assay (AID 1963592); note: series mostly up to about 92 µM; nearly all actives have a fitted effect of over 50% in size
Sequence of Beta-2 adrenergic receptor (Homo sapiens) (P07550 whole entry, looked up): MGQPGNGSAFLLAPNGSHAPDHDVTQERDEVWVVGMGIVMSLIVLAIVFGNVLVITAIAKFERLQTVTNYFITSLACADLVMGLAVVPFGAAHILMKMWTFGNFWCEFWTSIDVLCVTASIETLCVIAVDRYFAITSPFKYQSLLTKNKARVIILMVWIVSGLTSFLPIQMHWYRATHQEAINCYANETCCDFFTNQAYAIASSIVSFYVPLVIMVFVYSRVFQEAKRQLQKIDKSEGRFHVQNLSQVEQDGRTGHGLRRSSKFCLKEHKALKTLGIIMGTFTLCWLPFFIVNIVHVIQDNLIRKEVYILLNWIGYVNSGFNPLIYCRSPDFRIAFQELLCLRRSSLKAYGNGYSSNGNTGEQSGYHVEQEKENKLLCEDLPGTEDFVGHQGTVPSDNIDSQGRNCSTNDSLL
How it was run: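 Assay format: CHO-ADRB2 cells, 18-20hr seeding at 37C/5% CO2, then compound plus 1nM isoproterenol agonist mix for 0.5hr RT. Homogeneous time-resolved fluorescence cAMP detection after 1hr, expressed as 665/615 nm ratio.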

[15] = target: Beta-2 adrenergic receptor (Homo sapiens) (UniProt P07550); assay: Adrenergic beta2 receptor (ADRB2) small molecule agonists, cell-based qHTS assay (AID 1963593);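 note: CHO cells stably overexpressing human ADRB2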
How it was run: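 CHO cells stably over-expressing ADRB2 were plated overnight at 37C, then dosed with compounds plus a stimulation mix containing 100uM IBMX and 25uM Ro-20-1724 for 0.5hr at room temperature. cAMP was measured by HTRF competition, 1hr.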

[16] = target: D(2) dopamine receptor (Homo sapiens) (UniProt P14416); assay: Dopamine D2 receptor (DRD2) small molecule agonists, cell-based qHTS assay (AID 1963594); note: nearly all actives have a fitted effect of over 35% in size
Sequence of D(2) dopamine receptor (Homo sapiens) (P14416 whole entry, looked up): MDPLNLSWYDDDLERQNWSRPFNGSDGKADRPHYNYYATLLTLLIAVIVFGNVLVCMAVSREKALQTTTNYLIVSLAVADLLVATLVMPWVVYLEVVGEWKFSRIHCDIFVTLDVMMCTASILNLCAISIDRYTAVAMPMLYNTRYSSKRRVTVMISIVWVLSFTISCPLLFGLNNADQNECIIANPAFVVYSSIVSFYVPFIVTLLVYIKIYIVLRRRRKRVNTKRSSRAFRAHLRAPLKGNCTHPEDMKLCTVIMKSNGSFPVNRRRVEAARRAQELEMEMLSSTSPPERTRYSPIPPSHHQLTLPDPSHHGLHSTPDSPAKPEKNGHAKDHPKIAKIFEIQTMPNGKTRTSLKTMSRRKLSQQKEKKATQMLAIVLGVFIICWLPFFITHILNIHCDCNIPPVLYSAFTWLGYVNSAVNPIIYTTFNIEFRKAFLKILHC
How it was run: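 HEK293 cells stably expressing DRD2 were cultured 24 h at 37 C, then given Ro20-1724 (0.1 mM final) and compounds for 10 min at room temperature. NKH477 (200nM) was then added for 30 min. cAMP was read by HTRF.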

[17] = target: D(2) dopamine receptor (Homo sapiens) (UniProt P14416); assay: Dopamine D2 receptor (DRD2) small molecule antagonists, cell-based qHTS assay (AID 1963595; active = well fitted inhibition curve with a large enough effect in the signal ratio in the repeat runs, with a control signal flat; the % refers to the signal ratio)
How it was run: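 Antagonism was scored as restored cAMP in HEK293-DRD2 cells. These cells were stimulated with 200 nM NKH477 and 12 nM quinpirole for 30 min at room temperature, in the presence of 0.1 mM Ro20-1724.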

[18] = cAMP Responsive Elements (CRE) small molecule agonists, cell-based qHTS assay (AID 1963590)
How it was run: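 Compound exposure lasted 3 h at 37 C/5% CO2 in CRE-bla HEK 293T cells grown in assay medium with 10% dialyzed FBS and 25 mM HEPES. Reporter signal came from LiveBLAzer B/G FRET substrate, 2 h, room temperature.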

[19] = target: 5-hydroxytryptamine receptor 2A (Homo sapiens) (UniProt P28223); assay: 5-hydroxytryptamine receptor 2A (HTR2A) small molecule antagonists, cell-based qHTS assay (AID 1963586); note: nearly all actives have a fitted effect of over 45% in size
How it was run: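 CHO cells stably expressing human HTR2A were plated for 18 h at 37 C, then loaded with calcium dye for 1 h. Compounds were preincubated 5 min at room temperature before DOI (4 nM solution) was added. Kinetic fluorescence was read for 3 min.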

[20] = p53 small molecule agonists, cell-based qHTS assay: qHTS cell viability counter screen (AID 1963581); note: nearly all actives have a fitted effect of over 45% in size
How it was run: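 Luminescence from CellTiter-Glo, reflecting ATP content, serves as the cytotoxicity measure; it is taken after the 2 h reporter substrate step in HCT-116 p53RE-bla cells dosed for 16 h at 37 C.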

Measured: Potency

FC(F)(F)c1ccccc1-n1ccnc1
not listed: [18] | [19] | [20]
inactive: all other assays above

CCOC(=O)n1ccn(C)c1=S
not listed: [10] | [11] | [12] | [16] | [19] | [20]
inactive: all other assays above

O=c1cc(CO)occ1O
not listed: [11] | [16] | [20]
inactive: all other assays above

C=CC(=O)OCCCCCCCC
not listed: [15] | [20]
inactive: all other assays above

CCCC(C)CO (stereo unspecified)
not listed: [9] | [17] | [20]
inactive: all other assays above

CC(CN1c2ccccc2Sc2ccccc21)N(C)C (stereo unspecified)
not listed: [10] | [11] | [12] | [15] | [18] | [19] | [20]
inactive: all other assays above

CCO[Si](CCCN=C=O)(OCC)OCC
not listed: [15] | [20]
inactive: all other assays above

Cc1cn([C@H]2C[C@H](F)[C@@H](CO)O2)c(=O)[nH]c1=O
not listed: [10] | [20]
inactive: all other assays above

CC(C)NC(=O)c1ccccc1N
not listed: [15] | [20]
inactive: all other assays above

CC(=O)Oc1ccccc1C(=O)Nc1ncc([N+](=O)[O-])s1
active: [1] 55.6 µM | [2] 39.3 µM and 29.8 µM
not listed: [13] | [15] | [18] | [20]
inactive: all other assays above

CCCO[Si](OCCC)(OCCC)OCCC
not listed: [10] | [13] | [17] | [20]
inactive: all other assays above

FC(F)(F)c1cccc(Cl)c1
not listed: [10] | [15]
inactive: all other assays above

CCO[Si](C)(OCC)OCC
not listed: [17]
inactive: all other assays above

C1CCCNCCC1
not listed: [15] | [19]
inactive: all other assays above

CN(C)Cc1ccccc1O
not listed: [18]
inactive: all other assays above
